# Source: PubChem
# Hits are enriched below; roughly 6.8% of the tested compounds scored in any of these assays.
# MK inhibit: inhibitors of Streptococcus pneumoniae mevalonate kinase. 65,000 tested, 0.48% active. purified MK, PK/LDH-coupled NADH absorbance 340 nm. inhibition, % at 10 µM;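 active means ranked among the strongest by inhibition in the single 10 µM screen, a fixed top-ranked set picked for dose follow-up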
# Abs 340nm: compound absorbs light at 340 nm; fold change at 10 µM; compound absorbance at 340 nm, fold over control; AID 708; 65,000 tested, under 10 active;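 active means at 10 µM dose, initial 340 nm absorbance at least 2 fold that of control wells; inactive means change under 2 fold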;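 further: initial absorbance extrapolated from kinetic A340 decline of NADH oxidation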
# Spn DPM-DC inh: S. pneumoniae DPM-DC inhibition; purified DPM-DC, PK/LDH coupled NADH fluorescence; calls only at 10 µM; 65,000 tested, 0.49% active; AID 556;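 active means the 320 compounds with the highest percent inhibition in the single-dose primary screen, excluding strongly autofluorescent ones, cut at about 32% in these data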;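 further: kinetic rate of NADH fluorescence loss reporting ADP formed by the decarboxylase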
# NADH coupling: inhibitors of enzymes used to reach an NAD/NADH endpoint | coupled PK/LDH NADH assays, four targets | IC50, µM (top dose mostly 10 µM), inactives show top-dose inhibition | 65,000 tested, 0.02% active | AID 774;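 active means single-dose screening hits from any of four coupled enzyme assays that gave an IC50 when retested across doses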;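 further: the DPM-DC format reads NADH fluorescence rather than 340 nm absorbance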
# Autofluor 339: intrinsic fluorescence of library compounds, ex339/em460 – biochemical, MLSMR library, data from DPM-DC assay, artefact control, profiling panel. compound autofluorescence, ex339/em460 nm, NADH buffer; active compounds read high; 1 = no-compound wells, NADH background. fluorescence fold increase at 10 µM. 65,000 tested, 5.5% active;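 active means at 10 µM, mean starting fluorescence two-fold or more over control wells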;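 further: signal is the first read of a kinetic run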
# PMK inhibit: blocks S. pneumoniae phosphomevalonate kinase; purified PMK, PK/LDH-coupled NADH absorbance 340 nm; inhibition, % at 10 µM; 65,000 tested, 0.49% active; AID 539;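 active means top-ranked compounds by inhibition in the single 10 µM screen, taking a fixed number of the strongest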;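 further: 0% = full reaction with DMSO carrier and 100% = background rate without enzyme reaction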
# The depositor's hits bear a star; i = inactive; / = no result given.
SMILES,MK inhibit,Abs 340nm,Spn DPM-DC inh,NADH coupling,Autofluor 339,PMK inhibit
CC(C(=O)NCC1CCCO1)N(C(=O)c1snc(C(N)=O)c1N)c1ccccc1 (centres undefined),13.0,1.08,i,12.0%,3.11*,19.0
O=C(COc1ccccc1)Nn1cnc2ccccc21,9.0,1.06,i,3.0%,1.28,0.0
O=C(CSCc1ccccc1)N1CCN(c2ccc(F)cc2)CC1,6.0,1.01,i,2.0%,1.09,0.0
CS(=O)(=O)n1nc(C(=O)N2CCOCC2)nc1N,6.0,1.02,i,7.0%,1.1,16.0
Cn1nc(-c2ccc(Cl)cc2)c2cc(C(=O)N3CCN(C(=O)c4ccco4)CC3)sc21,0.0,1.1,i,2.0%,1.57,7.0
C=CCn1c(COc2ccc(CC)cc2)nnc1SC/C(O)=C(\C#N)c1nc2ccccc2[nH]1,3.0,1.01,i,11.0%,1.27,7.0
O=C(CNCCC1=CCCCC1)Nc1ccccc1N1CCCCC1,30.0,1.01,i,6.0%,1.05,7.0
Cc1cc(C)nc(SCC2COc3ccccc3O2)n1 (centres undefined),3.0,1.03,i,3.0%,1.1,5.0
C=CCn1c(NCc2ccc3c(c2)OCO3)nc2ccccc21,0.0,1.01,i,6.0%,1.07,17.0
COc1cccc(CNC(=O)c2ccccc2N)c1,7.0,1.03,/,6.0%,3.9*,5.0
O=C(Cn1cnc2c(nnn2Cc2ccccc2F)c1=O)NCc1ccco1,9.0,1.01,i,7.0%,1.07,13.0
Cc1cccn2c(=O)c3cc(C#N)c(=NC(=O)c4ccncc4)n(Cc4ccco4)c3nc12,11.0,1,/,3.0%,2.67*,13.0
C=C(C)Cn1c(-c2ccc(OC)cc2)nc2ccccc21,0.0,0.98,i,5.0%,1.06,14.0
O=C1CC(c2ccc(F)cc2)CC(O)=C1C=NCCN1CCN(C(=O)Nc2ccccc2)CC1 (centres undefined),7.0,1.04,i,5.0%,1.09,9.0
O=C(NCC1CCCO1)C1c2ccccc2C(=O)N1C1CCCCCC1 (centres undefined),3.0,0.98,i,2.0%,1.02,13.0
CCc1nn2cc(-c3ccccc3)nc2s1,10.0,1.02,i,7.0%,1.06,5.0
Cc1c(O)c(CN2CCCC(C)C2)cc2c3c(c(=O)oc12)CCC3 (centres undefined),6.0,1.01,/,4.0%,2.47*,3.0
N#Cc1nc(Cc2cccc3ccccc23)oc1NCCN1CCCCC1,8.0,1.03,i,6.0%,1.08,11.0
O=S1(=O)c2cccc3cccc(c23)N1Cc1ccc(-c2nnco2)cc1,0.0,1.01,i,12.0%,2.84*,19.0
CCOc1ccc(OCC)c(NC(=O)CN2CCN(c3cccc(C)c3)C(C)C2)c1 (centres undefined),42.0*,1.04,i,15.0%,1.04,3.0
CCOC(=O)CNc1c(-c2ccc(Cl)cc2)nc2cnccn12,0.0,1.09,/,10.0%,4.86*,20.0
CCOC(=O)c1cc2c(=O)n3ccccc3nc2n(CC2CCCO2)c1=NC(C)=O (centres undefined),10.0,1.02,i,9.0%,2.04*,12.0
CCc1ccc(OCC(=O)Nc2ccc(-c3nc4ccccc4o3)c(O)c2)cc1,11.0,1.11,/,9.0%,2.2*,7.0
Cc1ccc(NC(=O)c2oc3ccccc3c2NC(=O)c2ccc3c(c2)OCO3)cc1,0.0,1.09,i,1.0%,2.03*,3.0
O=C(c1ccccc1OCc1ccccc1Br)N1CCN(c2ncccn2)CC1,4.0,1.02,i,4.0%,1.14,9.0
SMILES,MK inhibit,Abs 340nm,Spn DPM-DC inh,NADH coupling,Autofluor 339,PMK inhibit
Cc1cc(C)cc(-n2nnc(C(=O)NCc3ccccc3Cl)c2N)c1,4.0,0.98,i,5.0%,1.07,10.0
CCOC(=O)c1ccccc1NC1c2ccccc2C(=O)N1c1ccc(C)cn1 (centres undefined),5.0,1.03,i,4.0%,1.56,2.0
CCc1nc(N2CCCC2)c(C#N)c2c1CCCC2,0.0,0.93,i,4.0%,1.62,12.0
Cc1cc(-c2ccccc2)nn1-c1nc2c(c(=O)[nH]c(=O)n2C)n1C,15.0,0.98,i,8.0%,1.11,9.0
CC1CN(S(=O)(=O)c2cccc(C(=O)OCc3cc(=O)oc4cc(O)ccc34)c2)CC(C)O1 (centres undefined),5.0,1,/,3.0%,3.43*,8.0
CCCCCn1c(=NC(C)=O)c(C#N)cc2c(=O)n3ccccc3nc21,3.0,1.06,/,7.0%,3.6*,11.0
